According to PubChem BioAssay (NCI):
About 79,000 compounds went through this panel and 15% of them were active in at least one assay; those are over-represented in the sample as a whole. Unmarked numbers belong to inactive results. The source made the active and inactive calls. Rule as the data show it: active = growth inhibition above about 70%; inactive = the rest.

experiment: NCI Yeast Anticancer Drug Screen. Data for the rad50 strain (AID 155);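 also: 0% = growth of vehicle-only cultures of the same strain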; conditions: S. cerevisiae rad50 strain growth inhibition; at 50.0 µM; stronger effect = higher value
Procedure, shortened: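 Growth of the mutant yeast was measured after compound exposure and referenced to vehicle-treated cultures.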

Structure (SMILES)	growth inhibition
CCOC(=O)C(CC)(C(=O)OCC)C(C)CC (configuration not stated)	11.3%
Cc1ccc(S(=O)(=O)C(CCC(=O)c2ccccc2)(CCC(=O)c2ccccc2)[N+](=O)[O-])cc1	-9.05%
CCC[CH2][Sn]([CH2]CCC)([O]C(=O)c1cccc(F)c1F)[O][Sn]([CH2]CCC)([CH2]CCC)[O]C(=O)c1cccc(F)c1F	89.4% (active)
O=C1c2ccccc2C2(O)NC(=S)N(c3ccccc3)C12O (configuration not stated)	-14.2%
NC(C(=O)O)C(F)(F)C(=O)O (configuration not stated)	2.45%
CC1=C(C)Cc2c(-c3ccccc3)oc(-c3ccccc3)c2C1	-13.3%
O=C(O)c1ccc2c([N+](=O)[O-])cccc2n1	33.5%
O=[N+]([O-])c1ccc(Oc2cccc3ccccc23)c([N+](=O)[O-])c1	4.75%
CCOc1ncnc2ccc(Cl)cc12	-8.65%
CN(C)c1nc(NN)c2c(-c3ccccc3)c(-c3ccccc3)oc2n1	10.2%
CCOC(=O)NCc1cccc2ccccc12	3.2%
NNC(=O)c1cccc(C(=O)NN)n1	6.25%
Cc1cccc(N=NC2Sc3nc4ccccc4n3C2=O)c1 (configuration not stated)	-16.9%
O=C(/C=C/c1ccc(O)c(O)c1)c1ccc(O)cc1O	-26.5%
CCCCCCCCCCCCCC(=O)Oc1ccc([N+](=O)[O-])cc1	-2.65%
COc1ccc(-c2nnc(-c3ccc(OC)cc3)nn2)cc1	1.8%
[O-][n+]1c2ccc(Cl)cc2nc2ccc(Cl)cc21	-9.35%
